Test results taken from PubChem BioAssay AID540277 (National Center for Advancing Translational Sciences (NCATS), 2011).
Among all 320,000 compounds or so, about 55 (0.02%) were called active. Not shown: some 3% with an inconclusive outcome. Rule as the data show it: active = potentiation above about 80%; inconclusive = between about 30% and that limit; inactive = weaker than that. The entries come from a sample that favours actives as a whole.

Biological target: Transient receptor potential cation channel subfamily V member 1 (Homo sapiens) (UniProt Q8NER1)
Sequence (Q8NER1 whole entry, looked up): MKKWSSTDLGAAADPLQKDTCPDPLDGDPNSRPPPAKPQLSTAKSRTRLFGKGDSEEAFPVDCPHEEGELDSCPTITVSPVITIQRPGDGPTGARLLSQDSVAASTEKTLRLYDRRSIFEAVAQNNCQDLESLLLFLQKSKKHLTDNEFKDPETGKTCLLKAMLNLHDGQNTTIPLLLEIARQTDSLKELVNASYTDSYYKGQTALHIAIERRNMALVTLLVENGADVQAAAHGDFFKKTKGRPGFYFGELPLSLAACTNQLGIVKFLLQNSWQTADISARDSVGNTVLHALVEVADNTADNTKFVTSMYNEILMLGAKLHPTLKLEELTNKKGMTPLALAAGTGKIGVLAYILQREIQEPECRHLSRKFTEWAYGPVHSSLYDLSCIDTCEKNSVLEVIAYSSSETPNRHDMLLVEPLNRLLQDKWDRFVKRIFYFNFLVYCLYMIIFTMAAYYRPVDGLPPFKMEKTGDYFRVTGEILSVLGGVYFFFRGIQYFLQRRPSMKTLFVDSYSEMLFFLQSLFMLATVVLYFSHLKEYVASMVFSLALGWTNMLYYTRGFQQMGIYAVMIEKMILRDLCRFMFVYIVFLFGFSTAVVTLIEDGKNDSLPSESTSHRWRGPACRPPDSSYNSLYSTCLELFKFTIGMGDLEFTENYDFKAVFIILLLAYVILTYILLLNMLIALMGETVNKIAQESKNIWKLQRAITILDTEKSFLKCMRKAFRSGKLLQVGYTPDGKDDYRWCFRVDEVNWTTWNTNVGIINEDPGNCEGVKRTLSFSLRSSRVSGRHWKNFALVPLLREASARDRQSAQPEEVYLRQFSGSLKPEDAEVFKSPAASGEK
Experiment: HTS Assay for Compounds that Act as Potentiators of the Vanilloid Receptor 1; also: 0% is about no effect
Settings: TRPV1-expressing cells, Fluo-8 calcium influx, capsaicin EC20 potentiation; at 8.33 µM; stronger effect = higher value
From the text: The transient receptor potential ion channel, family V, number 1, (TRPV1) is one of the most important molecular transducers of painful stimuli and a potential target for analgesic drug development. Although recent clinical trials with orthosteric antagonists have not produced a successful drug because of a hyperthermia side effect and their tendency to block thermal noxious pain, this ion channel is undeniably well placed in the pain pathway, and the idea of blocking pain signals before they enter the CNS is an excellent concept and of proven efficacy when TRPV1 agonists are used. We propose a new approach involving allosteric modulation to impose an activity-dependent constraint within the context of inflammation and tissue damage that would alter the responsiveness of the channel in a way that an orthosteric vanilloid antagonist cannot achieve. We believe that the allosteric modulator approach has not been explored for this target. The main goal of this proposal is to identify additional, new, potent allosteric modulators of TRPV1 that can be used to investigate TRPV1 function. Our recent report provides evidence of proof of concept, but the compounds are just at the edge of utility in terms of potency. […] The question of whether they can be used as analgesic agents is complex, but if suitable compounds are identified then testing for analgesic properties will be conducted. NIH Chemical Genomics Center [NCGC] NIH Molecular Libraries Probe Centers Network [MLPCN] MLPCN Grant: MH089480-1A1 Assay Submitter (PI): Michael Iadarola, National Institute of Dental and Cranofacial Research
Upon TRPV1 activation in TRPV1 cells, the channel opens and extracellular cations flow through the channel into the cytosol. A calcium binding dye (Fluo-8) becomes fluorescent when bound to calcium. This dye is pre-loaded into cells and is used as a marker for calcium influx. The amount of accumulated calcium is precisely quantified using the FDSS kinetic reader and the calcium dye. For the HTS assay, freshly prepared cells are plated at a density of 2000/well in 3 ul medium in 1536-well plates and cultured overnight at 35.5C. Cells will be loaded with 1 ul of the homogeneous calcium dye (ABD Bioquest) at room temperature for 40 to 90 minutes. Plates will be loaded into the FDSS kinetic reader and a 1 sec / cycle for 10 second baseline signal will be measured. Compound library will then be added with a pintool at 23 nl and measured kinetically for 3 minutes. This portion of the read is considered the agonist portion of the screen. Following the 3 minutes of incubation, an on board pipettor will deliver 1 ul of capsaicin for a final concentration equal to the EC20. Signal will be measured kinetically for an additional 2 minutes. This portion of the read is considered the allosteric enhancer portion of the screen. The FDSS reader has a standard filter set capable of measuring calcium bound Fluo-8 (ex=480 and em=520 nm).

potentiation, active:
CC(=O)NCC(=O)N(Cc1ccco1)C1(C(=O)NC2CCCC2)CCCCC1 85.2%

potentiation, inactive:
COc1ccc(NC(=O)CC2SC(N3CCCCC3)=NC2=O)cc1OC (stereo unspecified) 1.27%
CC(=O)Nc1ccc(Nc2cc(C)nc(Nc3ccc(NC(C)=O)cc3)n2)cc1 13.9%
Cc1n[nH]c(=O)c2c(NC(=O)CSc3cc(Cl)ccc3Cl)oc(C)c12 13.8%
O=c1ccc2c(-c3ccccc3S(=O)(=O)O)c3ccc(O)c(O)c3oc-2c1O 12.9%
O=C(CSc1nc2[nH]c(=O)[nH]c(=O)c2s1)Nc1cccc(F)c1 19.7%
O=C(Nc1ccc2c(c1)OCCO2)C1CCCC1 -1.56%
O=C(COC(=O)CNC(=O)C1CCCCC1)NCc1ccccc1 -6.14%
COc1ccc(S(=O)(=O)N2CCOCC2)cc1NC(=O)Cc1coc2cc(C)ccc12 4.1%
O=C(O)CSc1ccc(S(=O)(=O)N2CCCC2)cn1 5.08%
CCC(C(=O)N1CCN(S(=O)(=O)c2sc(C(=O)O)c(C)c2C(=O)O)CC1)c1ccccc1 (stereo unspecified) -6.07%
CC(=O)N1CCN(S(=O)(=O)c2cccc(C(=O)NC3CCC(C)CC3)c2)CC1 (stereo unspecified) 0.313%
O=C(c1ccc(=O)[nH]c1)N(Cc1ccco1)C1(C(=O)NC2CCCCC2)CCCCC1 6.34%
CC(C)n1ncc2c(C(=O)NCc3ccccc3CN(C)C)cc(C3CC3)nc21 3.73%
COc1ccccc1/C=C/C(=O)OCC(=O)NC1CCCCCC1 -11.2%
CCN(CC(=O)Nc1ccc(OC)cc1)C(=O)c1ccc(Cl)c(S(=O)(=O)N2CCCC2)c1 0.452%
CCN(c1ccccc1)S(=O)(=O)c1cccc(C(=O)NCc2ccccc2CN2CCOCC2)c1 -5.32%
COc1ccc(C(C)(C)C)cc1NC(=O)CCN1C(=O)C2CCCCC2C1=O (stereo unspecified) -20%
Cc1ccc(NC(=O)Cn2c(C)csc2=O)cc1 15%
COc1cccc(C(=O)n2ccc(-c3cccs3)n2)c1 -6.21%
COc1ccc2c(C)cc(SCC(=O)NCC3CCCO3)nc2c1 (stereo unspecified) -8.57%
CN(C(=O)CSc1nnc(-c2ccc(C(C)(C)C)cc2)n1C)C1CCS(=O)(=O)C1 (stereo unspecified) -2.39%
COc1ccccc1C(=O)NCCC(=O)NC1=NCCS1 16.5%
CC1CN(/C=C/C(=O)C(F)(F)F)CC(C)O1 (stereo unspecified) 11.7%
CC(Sc1nnc(C2CC2)n1C1CC1)C(=O)Nc1ccc(C(N)=O)cc1 (stereo unspecified) -2.73%
CCc1sc(C(=O)N2CCN(CC(=O)Nc3cccc(F)c3)CC2)cc1C -11.7%
O=S(=O)(Nc1cccc2cccnc12)c1cccc2cccnc12 16.1%
Cc1cc(C)cc(OCC(=O)OCC(=O)NC2CCCC2)c1 19.9%
CCOCc1c(C(=O)N2CCN(Cc3ccc(Br)s3)CC2)oc2ccccc12 -19.8%
O=C(COc1ccccc1Cl)N1N=C(c2cccs2)CC1c1ccco1 (stereo unspecified) -9.15%
Cc1cc(C(=O)Nc2nnc(C3CC3)s2)c(C)s1 9.37%
CCCCN1C(=O)C(=O)N(CC(=O)Nc2cccc(C(C)=O)c2)C1=O 6.11%
O=C(CN1C(=O)NC2(CCCCC2)C1=O)N1CCN(C(=O)c2cccs2)CC1 25.7%
COc1ccc(C(=O)N2CCN(c3ccc(C(C)=O)cc3F)CC2)cc1S(=O)(=O)NC1CC1 -8.79%
Cn1c(N)c(C(=O)COC(=O)/C=C/c2cccc(C(F)(F)F)c2)c(=O)n(C)c1=O -32.4%
Cc1noc(C)c1COc1ccc(C(=O)NCCOc2ccccc2)cc1 -13.4%
Nc1cc(N)nc(SCC(=O)Nc2cccc(S(=O)(=O)N3CCCCC3)c2)n1 0.644%
CCOc1ncccc1C(=O)OCC(=O)c1c[nH]c2ccccc12 3.1%
COc1ccc(CCNC(=O)COc2ccc3c(c2)OCO3)cc1 18.8%
O=C(Nc1ccc2c(c1)OCO2)C1CC1(Cl)Cl (stereo unspecified) -2.21%
COc1ccc(-c2cc3ncccc3cn2)cc1 -0.0866%
NS(=O)(=O)c1ccc(CNC(=O)c2cccc(S(=O)(=O)N3CCc4ccccc43)c2)cc1 23.8%
O=C(O[C@@H]1[C@H](Cc2ccccc2)NS(=O)(=O)[C@H]2C[C@@H]3C=C[C@]12O3)c1ccccc1Br 3.92%
Cc1ccc(NC(=O)Cc2nc(COC(=O)C(C)NS(=O)(=O)c3ccc(C)cc3)cs2)cc1 (stereo unspecified) 1.83%
Cc1ccc(NC(=O)C(c2ccccc2)N2CCN(C(=O)c3ccco3)CC2)cc1 (stereo unspecified) 4.79%
CC(C)Nc1ncnc2c1nnn2Cc1ccccc1 -2.19%
Cc1ccc(C(=O)CN2C(=O)NC3(CCOc4ccccc43)C2=O)s1 (stereo unspecified) -10.3%
CC(C)C(C)NC(=O)COc1ncnc2ccccc12 (stereo unspecified) 5.13%
CCOc1ncccc1C(=O)OCC(=O)Nc1cccc(S(=O)(=O)N2CCCCCC2)c1 -26.2%
CCNC(=O)N1CCN(S(=O)(=O)c2ccc3c(c2)OCCCO3)CC1 4.26%
COc1ccc(C(=O)OCC(=O)c2cc(C)n(CC3CCCO3)c2C)cc1[N+](=O)[O-] (stereo unspecified) 9.08%
Oc1ccc(Cl)cc1C1C=C(c2ccc3c(c2)OCO3)NC(c2c(F)cccc2Cl)N1 (stereo unspecified) 25.7%
COc1cccc(C(=O)c2sc3nc(-c4ccccc4)cc(C(F)(F)F)c3c2N)c1 -4.5%
O=S(=O)(NCc1ccccc1Br)c1ccccc1Br 5.51%
COc1cccc(-n2c(SCC(=O)NC3CCS(=O)(=O)C3)nc3ccccc3c2=O)c1 (stereo unspecified) 7.53%
Cc1cccc(OCCC(=O)OCc2csc(CC(=O)Nc3ccccc3C)n2)c1 -3.33%
O=C(NCC1CCCO1)c1cc2c(s1)CCCC2 (stereo unspecified) -3.61%
O=C(c1cc2ccccc2o1)N1CCN(S(=O)(=O)c2ccc(Cl)s2)CC1 -15.9%
CCOC(=O)c1cc(OC(=O)c2ccccc2Cl)n(-c2ccccc2)n1 0.753%
CCC1(C)NC(=O)N(CC(=O)N2CCN(c3cccc(Cl)c3)CC2)C1=O (stereo unspecified) -16.1%
CCN(CC(=O)Nc1c(F)cccc1F)C(=O)c1ccc(-c2ccc(C(C)=O)cc2)o1 -3.51%
Cc1ccc(C(=O)Nc2ccn(C)n2)cc1 6.57%
COc1cccc(NC(=O)COC(=O)/C=C/c2ccco2)c1 11%
CCN(CC(=O)NCc1cccs1)C(=O)/C=C/c1ccc(C)cc1 -0.0424%
O=S(=O)(Nc1ccc2nc(N3CCOCC3)sc2c1)c1ccccc1 15.8%
COc1ccccc1C(=O)NCC(=O)OCC(=O)Nc1nnc(-c2ccccc2)o1 8.76%
O=C(OCC(=O)N1CCOCC1)c1ccc2ccccc2c1 17.8%
Cc1cc(NC(=O)COc2ccccc2C#N)no1 13.6%
O=S(=O)(Nc1cc(Cl)ccc1N1CCOCC1)c1ccccc1Cl 28.9%
Cc1ccc(S(=O)(=O)Nc2nc(CN3CCOCC3)nc3sc(C)c(C)c23)cc1 21.7%
NC(=O)C1CCN(C(=O)c2ccc(F)c(S(=O)(=O)N3CCOCC3)c2)CC1 -7.69%
O=C(Nc1cccc2cccnc12)C(F)(F)F 13.4%
CN(C)C(CNC(=O)c1ccc(OCc2cn3ccccc3n2)cc1)c1ccco1 (stereo unspecified) -3.83%
Cc1ccc(OCC(=O)N2CCN(S(=O)(=O)c3ccc(Cl)s3)CC2)cc1C -16.7%
CSCCC(NC(=O)c1ccccc1)C(=O)N1CCN(Cc2ccc(Cl)cc2)CC1 (stereo unspecified) 10.6%
COc1ccc(C)cc1NC(=O)CN1c2cccc3cccc(c23)S1(=O)=O -17.5%
Cc1cccc(NS(=O)(=O)c2cccc(C(=O)NNC(=O)c3ccccc3O)c2)c1 -12.6%
CN(C)S(=O)(=O)c1ccc(C(=O)NCC2(N3CCOCC3)CCCCC2)cc1 -44.6%
COc1ccc(C(C[N+](=O)[O-])n2nc(C)cc2C)cc1 (stereo unspecified) 0.93%
COc1ccc(S(=O)(=O)Nc2cccc3cccnc23)c(N)c1 13.6%
O=C(Nc1ccccc1F)c1ccc(S(=O)(=O)N2CCCCCC2)cc1 -21.7%
c1ccc2cc(CCCc3cc4ccccc4cn3)ncc2c1 -8.54%
Cc1ccc(-c2nn(-c3ccccc3)cc2C(=O)NC2CCC(O)CC2)cc1 (stereo unspecified) -7.64%
O=C(CN1CCCCC1)NC(=O)Nc1ccccc1F -35.8%
CCN(CC(=O)Nc1c(F)cccc1F)C(=O)c1cnc(C)cn1 -6.22%
O=C(Nc1ccccc1N1CCOCC1)c1ccncc1 17.2%
CC(C)(C)C(=O)CSc1ccc(S(=O)(=O)N2CCCC2)cn1 5.19%
COc1ccc(S(=O)(=O)N2CCN(c3ccc(F)cc3)CC2)cc1-c1noc(C)n1 -6.85%
N#Cc1ccccc1S(=O)(=O)N1CCN(Cc2c(O)ccc3ccccc23)CC1 0.42%
CCOc1cc(/C=C(/C#N)c2ccc(Cl)cc2)cc(Cl)c1OCC(=O)O 12.2%
CC(C)N(Cc1nnc(-c2ccccc2Br)o1)C(=O)c1cc(Cl)nc2ccccc12 -18.4%
